# Records with an inconclusive call do not appear. Unmarked numbers belong to inactive results. Calls of active or inactive are those of the source. The call rests on the fitted dose curve; in most records, active means well fitted curve in the direction sought with a large enough effect; inconclusive means small, poorly fitted or top-dose-only effect, or another doubt; inactive means no such curve, though single readings can be large; an effect the other way counts as inactive or inconclusive.
# Experiment: Quantitative High-Throughput drug screen in 47 multiple myeloma cell lines against the NCATS MIPE library collection: Karpas620_DSMZ cell viability assay (AID 1918959); further: nearly all actives have a fitted effect of over 30% in size
# Settings: Karpas620 myeloma viability, CellTiter-Glo ATP luminescence, 48 h; series mostly up to 45.8 µM; viability (% of DMSO): at the top concentration
# Summary of the method: (§1)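 Myeloma cells (500 per well) were exposed to MIPE 4.0 compounds by pin transfer and incubated 48 hours at 37C, 5% CO2. Viability was read as ATP by CellTiter-Glo luminescence, normalised to DMSO (100%) and media-only (0%) wells.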
# Potency means the concentration at half of the fitted maximal effect.
SMILES,viability (% of DMSO),Potency
Nc1cccc2c1CN(C1CCC(=O)NC1=O)C2=O (configuration not stated),116% [at 92.2 µM],
CCc1nc(N)nc(N)c1-c1ccc(Cl)cc1,110%,
Cc1cccc(C#Cc2ccccc2)n1,124%,
CN(C)C(=O)COC(=O)Cc1ccc(OC(=O)c2ccc(N=C(N)N)cc2)cc1,,7.43 µM (active)
CN(C)[C@@H](CCOc1cccc2ccccc12)c1ccccc1,94.4%,
CCCS(=O)c1ccc2nc(NC(=O)OC)[nH]c2c1 (configuration not stated),101%,
C[C@@H](N)C1CCC(C(=O)Nc2ccncc2)CC1 (some centres not stated),105%,
O=C1c2c(O)cc(O)cc2OC(c2ccc(O)c(O)c2)C1O (configuration not stated),123%,
Cc1cc2cc3c(C)cc(=O)oc3c(C)c2o1,,23.5 µM (active)
CC(=O)N1CCN(c2ccc(OC[C@H]3CO[C@](Cn4ccnc4)(c4ccc(Cl)cc4Cl)O3)cc2)CC1,,5.26 µM (active)

# Experiment: Quantitative High-Throughput drug screen in 47 multiple myeloma cell lines against the NCATS MIPE library collection: KMM1_JCRB cell viability assay (AID 1918960); further: nearly all actives have a fitted effect of over 30% in size
# Settings: KMM1 myeloma viability, CellTiter-Glo ATP luminescence, 48 h; series mostly up to 45.8 µM; viability (% of DMSO): at the top concentration
# Summary of the method: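 Viability screen: myeloma cells (500/well) incubated 48 h at 37 °C, humidified 5% CO2, with pinned library compounds; CellTiter-Glo added, luminescence read; DMSO wells set 100%, medium-only wells 0%.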
SMILES,viability (% of DMSO),Potency
Nc1cccc2c1CN(C1CCC(=O)NC1=O)C2=O (configuration not stated),118% [at 92.2 µM],
CC1=C(C(=O)O)N2C(=O)[C@@H](NC(=O)[C@H](N)C3=CCC=CC3)[C@H]2SC1,84.3%,
Cc1cccc(C#Cc2ccccc2)n1,115%,
NS(=O)(=O)c1cc(C(=O)O)c(NCc2ccco2)cc1Cl,83.1%,
CCCS(=O)c1ccc2nc(NC(=O)OC)[nH]c2c1 (configuration not stated),87.4%,
C[C@@H](N)C1CCC(C(=O)Nc2ccncc2)CC1 (some centres not stated),102%,
O=C1c2c(O)cc(O)cc2OC(c2ccc(O)c(O)c2)C1O (configuration not stated),90.8%,
CC(C)c1ccc2c(c1)c(SC(C)(C)C)c(CC(C)(C)C(=O)O)n2Cc1ccc(Cl)cc1,85.8%,
CC(=O)N1CCN(c2ccc(OC[C@H]3CO[C@](Cn4ccnc4)(c4ccc(Cl)cc4Cl)O3)cc2)CC1,,5.26 µM (active)
Cc1c(OCC(F)(F)F)ccnc1CS(=O)c1nc2ccccc2[nH]1 (configuration not stated),,20.9 µM (active)
C=C(c1ccc(C(=O)O)cc1)c1cc2c(cc1C)C(C)(C)CCC2(C)C,117%,
CCN(CCO)CCCC(C)Nc1ccnc2cc(Cl)ccc12 (configuration not stated),85.7%,

# Experiment: Quantitative High-Throughput drug screen in 47 multiple myeloma cell lines against the NCATS MIPE library collection: KHM11_PLB cell viability assay (AID 1918962); further: nearly all actives have a fitted effect of over 35% in size
# Settings: KHM11 myeloma cell viability, CellTiter-Glo ATP luminescence, 48 h; series mostly up to 45.8 µM; viability, % of DMSO control: at the top concentration
# Summary of the method: as §1
SMILES,"viability, % of DMSO control [%]",Potency
CC1=C(C(=O)O)N2C(=O)[C@@H](NC(=O)[C@H](N)C3=CCC=CC3)[C@H]2SC1,84.2,
CCc1nc(N)nc(N)c1-c1ccc(Cl)cc1,84.3,
CCN(CC)CCOc1ccc(Cc2ccccc2)cc1,119,
COc1cc2nc(N3CCN(C(=O)C4CCCO4)CC3)nc(N)c2cc1OC (configuration not stated),87.5,
CC(=O)O[C@H]1C(=O)[C@@]2(C)C([C@H](OC(=O)c3ccccc3)[C@]3(O)C[C@H](OC(=O)[C@H](O)[C@@H](NC(=O)c4ccccc4)c4ccccc4)C(C)=C1C3(C)C)[C@]1(OC(C)=O)CO[C@@H]1C[C@@H]2O (some centres not stated),90.2,
CN(C)C(=O)COC(=O)Cc1ccc(OC(=O)c2ccc(N=C(N)N)cc2)cc1,,0.662 µM (active)
COc1cc(Nc2c(C#N)cnc3cc(OCCCN4CCN(C)CC4)c(OC)cc23)c(Cl)cc1Cl,,5.26 µM (active)
NC(=NCc1ccccc1)NC(=O)c1nc(Cl)c(N)nc1N,,10.5 µM (active)
CC(C)c1ccc2c(c1)c(SC(C)(C)C)c(CC(C)(C)C(=O)O)n2Cc1ccc(Cl)cc1,96.1,
Nc1nc(OCc2ccccc2)c2[nH]cnc2n1,75.4,
CC(C)C[C@H](NC(=O)[C@H](Cc1ccccc1)NC(=O)c1cnccn1)B(O)O,,0.0083 µM (active)
Nc1nc(Cl)nc2c1ncn2[C@H]1C[C@H](O)[C@@H](CO)O1,,1.05 µM (active)

# Experiment: Quantitative High-Throughput drug screen in 47 multiple myeloma cell lines against the NCATS MIPE library collection: JIM3_ECACC cell viability assay (AID 1918963; further: nearly all actives have a fitted effect of over 35% in size)
# Settings: JIM3 myeloma viability, CellTiter-Glo ATP, 48 h; series mostly up to 45.8 µM; viability, percent of control: at the top concentration
# Summary of the method: as §1
SMILES,"viability, percent of control",Potency
COc1cc(C(C)=O)ccc1OCCCN1CCC(c2noc3cc(F)ccc23)CC1,88.2%,
Nc1cccc2c1CN(C1CCC(=O)NC1=O)C2=O (configuration not stated),106% [at 92.2 µM],
CC(C)[N+]1(C)[C@@H]2CC[C@H]1CC(OC(=O)C(CO)c1ccccc1)C2 (some centres not stated),122%,
CC1=C(C(=O)O)N2C(=O)[C@@H](NC(=O)[C@H](N)C3=CCC=CC3)[C@H]2SC1,106%,
CN(C)CCc1c[nH]c2ccc(Cn3cncn3)cc12,127%,
CCc1nc(N)nc(N)c1-c1ccc(Cl)cc1,,2.35 µM (active)
CC1Cc2ccccc2N1NC(=O)c1ccc(Cl)c(S(N)(=O)=O)c1 (configuration not stated),104%,
CCN(CC)CCOc1ccc(Cc2ccccc2)cc1,102%,
COc1cc2nc(N3CCN(C(=O)C4CCCO4)CC3)nc(N)c2cc1OC (configuration not stated),106%,
CCN(CC)C(=S)SSC(=S)N(CC)CC,,0.001 µM (active)
Cc1cccc(C#Cc2ccccc2)n1,119%,
CC(=O)O[C@H]1C(=O)[C@@]2(C)C([C@H](OC(=O)c3ccccc3)[C@]3(O)C[C@H](OC(=O)[C@H](O)[C@@H](NC(=O)c4ccccc4)c4ccccc4)C(C)=C1C3(C)C)[C@]1(OC(C)=O)CO[C@@H]1C[C@@H]2O (some centres not stated),21.9%,
NS(=O)(=O)c1cc(C(=O)O)c(NCc2ccco2)cc1Cl,92%,
COc1cc(Nc2c(C#N)cnc3cc(OCCCN4CCN(C)CC4)c(OC)cc23)c(Cl)cc1Cl,,18.7 µM (active)
O=c1oc2cc(O)ccc2s1,99.6%,
O=C1c2c(O)cc(O)cc2OC(c2ccc(O)c(O)c2)C1O (configuration not stated),134%,
CC(=O)N1CCN(c2ccc(OC[C@H]3CO[C@](Cn4ccnc4)(c4ccc(Cl)cc4Cl)O3)cc2)CC1,,11.8 µM (active)
Nc1nc(OCc2ccccc2)c2[nH]cnc2n1,,13.2 µM (active)
CC(C)C[C@H](NC(=O)[C@H](Cc1ccccc1)NC(=O)c1cnccn1)B(O)O,,0.0235 µM (active)
Nc1nc(Cl)nc2c1ncn2[C@H]1C[C@H](O)[C@@H](CO)O1,,0.526 µM (active)
Cc1c(OCC(F)(F)F)ccnc1CS(=O)c1nc2ccccc2[nH]1 (configuration not stated),,16.6 µM (active)
O=C1CCc2ccc(OCCCCN3CCN(c4cccc(Cl)c4Cl)CC3)cc2N1,,14.8 µM (active)
CCN(CCO)CCCC(C)Nc1ccnc2cc(Cl)ccc12 (configuration not stated),110%,

# Reference: PubChem BioAssay (NCATS)
